Bioassay records as filed in PubChem.
Rows were chosen to be rich in hits. Some 1.3% of all compounds tested hit in one or more screens of this group.
PriA SSB inh: inhibitors of Klebsiella pneumoniae PriA binding to SSB C-terminal tail, primary screen, biochemical, AlphaScreen | PriA–SSB C-terminal tail interaction (Klebsiella pneumoniae) | AlphaScreen SSBct-PriA binding, biotinylated peptide | inhibition, % at 33 µM | 430,000 compounds, 0.6% hits; in the data active means inhibition mostly above about 37%, no sharp cut-off; inactive means mostly below about 20%;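 further: plate controls were negative control peptide for no effect and reference peptide for full effect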
VHR inh abs: VHR1 phosphatase inhibitors, primary screen, biochemical, absorbance, uHTS; inhibition, % at 13.3 µM; recombinant VHR phosphatase, pNPP absorbance; 290,000 compounds, 0.52% hits; Dual specificity protein phosphatase 3 (Homo sapiens), P51452; AID 1654, 2009; in the data active means inhibition above about 50%
Target sequence (P51452 whole entry, looked up): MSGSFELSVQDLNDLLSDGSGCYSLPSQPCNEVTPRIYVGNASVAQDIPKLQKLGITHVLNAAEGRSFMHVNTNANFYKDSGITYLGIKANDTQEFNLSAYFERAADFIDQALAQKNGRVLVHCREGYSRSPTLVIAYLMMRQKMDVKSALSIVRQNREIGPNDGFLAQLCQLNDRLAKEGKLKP
CCHFV vOTU inh: CCHFV vOTU protease inhibitors, primary screen, biochemical, Pep-AMC substrate, fluorescence; Crimean-Congo hemorrhagic fever virus L polyprotein viral ovarian tumor (vOTU) protease …; inhibition, % at 11.5 µM; 370,000 compounds, 0.55% hits; AID 651958, 2012; in the data active means inhibition above about 30%; further: 0% = vehicle wells with enzyme and 100% = no enzyme wells
3CLpro inhibitor: SARS-CoV 3CLpro protease inhibitors, primary screen, biochemical, quenched FRET; recombinant SARS-CoV 3CLpro, quenched FRET peptide cleavage; 290,000 compounds, 0.14% hits; Replicase polyprotein 1ab (Severe acute respiratory syndrome coronavirus), P0C6X7; inhibition, % at 6 µM; in the data active means inhibition above about 12%
Mtb hypoxia rep: PubChem AID 1159583; 300,000 compounds, 0.1% hits; fluorescence inhibition, % (no concentration beside the values); M. tuberculosis hypoxia-regulated fluorescent reporter, fluorescence; in the data active means fluorescence inhibition mostly above about 23%, no sharp cut-off; inactive means mostly below about 17%
Starred values were filed as active, the others as inactive.

COCCn1nnn(-c2ccc(NC(=O)c3cccs3)cc2)c1=O was read as PriA SSB inh -20.
Screening O=C(NCCCn1ccnc1)C(=O)NCC1OCCN1S(=O)(=O)c1ccc([N+](=O)[O-])cc1 (stereo not given) returned PriA SSB inh 80*.
`Cc1ccc(CNC(=O)c2ccccc2SCC(=O)NCC2CCCCC2)cc1` gave PriA SSB inh -7, VHR inh abs 54*, CCHFV vOTU inh 7, 3CLpro inhibitor 5 and Mtb hypoxia rep -3.
Screening COc1ccc(-c2cc3ccccc3n2CC(O)CN2CCCCC2)cc1 (stereo not given) returned PriA SSB inh 8, VHR inh abs 14, CCHFV vOTU inh 16, 3CLpro inhibitor 1 and Mtb hypoxia rep 4.
`COc1ccc2nc(N(CCn3cccn3)C(=O)COc3ccccc3OC)sc2c1` gave PriA SSB inh -12.
For Cc1cc(C)c(S(=O)(=O)N2CCN(C(=O)c3c(C)nn(-c4ccccc4)c3Cl)CC2)c(C)c1 the results were PriA SSB inh 44*, CCHFV vOTU inh 13 and Mtb hypoxia rep 2.
Screening Cc1ccccc1C1=C/C(=C(\SS/C(C(=O)c2ccc(OCC(=O)O)c(Cl)c2Cl)=C2\C=C(c3ccccc3C)SS2)C(=O)c2ccc(OCC(=O)O)c(Cl)c2Cl)SS1 returned PriA SSB inh 62* and CCHFV vOTU inh 11.
CCCCCCCCCCCCCCCC[n+]1ccc(/C=N/O)cc1 was read as VHR inh abs -7, CCHFV vOTU inh 56* and 3CLpro inhibitor 10.
COc1ccc(Cc2nnc(NC(=O)C3CC(=O)N(c4ccccc4)C3)s2)cc1OC (stereo not given) was read as PriA SSB inh -3, VHR inh abs 58*, CCHFV vOTU inh 15, 3CLpro inhibitor -1 and Mtb hypoxia rep 9.
`COc1cccc(C(=O)NC(C)C(c2cccs2)N2CCOCC2)c1` (stereo not given) gave PriA SSB inh -5, VHR inh abs 53*, CCHFV vOTU inh 5, 3CLpro inhibitor -7 and Mtb hypoxia rep 12.
Cc1ccccc1OCc1ccc(-c2nc(C#N)c(NCc3ccc4c(c3)OCO4)o2)o1 was read as PriA SSB inh 9.
Brc1cc(-c2ccccn2)nc(-c2ccccn2)c1 was read as PriA SSB inh 58*.
For O=C(CSc1ccc(-c2ccccn2)nn1)Nc1ccc(F)cc1 the results were PriA SSB inh 23.
For Nc1ccccc1-c1n[nH]c(-c2ccccn2)n1 the results were PriA SSB inh 107*.
`c1ccc(CNCCN2CCNCC2)nc1` gave PriA SSB inh 38*, VHR inh abs 24, CCHFV vOTU inh -4, 3CLpro inhibitor 1 and Mtb hypoxia rep 4.
`CCOc1ccccc1N1CCN(C(=O)C2c3ccccc3Oc3ccccc32)CC1` gave PriA SSB inh 7, VHR inh abs 50*, CCHFV vOTU inh 3, 3CLpro inhibitor 8 and Mtb hypoxia rep 9.
`Cc1c(CNS(=O)(=O)c2ccccc2F)sc2nc(-c3ccc(F)cc3)cn12` gave PriA SSB inh 36*.
Cc1ccc([C@@H]2C(C(=O)c3cccs3)=C(O)C(=O)N2c2cccc(C)n2)cc1 was read as PriA SSB inh -16.
For O=C(Nc1cnc(N2CCOCC2)nc1)c1ccc(F)cc1Cl the results were PriA SSB inh -19.
For Cc1noc(C)c1CN1CCN(C(=O)C2CCCC2)CC1 the results were PriA SSB inh -12.
For COc1ccccc1NC(=S)NCc1ccc2c(c1)cc(C)n2C the results were PriA SSB inh 88*, VHR inh abs 10, CCHFV vOTU inh 9, 3CLpro inhibitor 4 and Mtb hypoxia rep 5.
`O=C(CSc1ccc(-c2ccccn2)nn1)Nc1cccc([N+](=O)[O-])c1` gave PriA SSB inh 48*.
Cc1ccc(OCC(=O)N2C3CCC2CC(S(=O)(=O)c2ccccc2)C3)cc1 (stereo not given) was read as PriA SSB inh 79*.
Screening CCC(NC(=O)c1nnn(-c2ccccc2)c1-n1cccc1)c1cccs1 (stereo not given) returned PriA SSB inh 31.
`CCc1c(C)nc(-n2nc(C)cc2N)[nH]c1=O` gave PriA SSB inh 93*.
`O=[N+]([O-])c1ccc(N2CCCC2)cc1N1CCN(c2ccccc2)CC1` gave PriA SSB inh 84*.
Screening CCCCC[C@@H](C)N1C[C@@H](COCc2ccccc2)Oc2cc(N3CCC[C@H]3CO)ccc2S1(=O)=O returned CCHFV vOTU inh 28.
For O=C(NCCCn1ccnc1)Nc1ccc(F)c(Cl)c1 the results were PriA SSB inh 43.
Screening Cc1cc([C@@H](O)CCNC(=O)C(=O)Nc2cccnc2)c(C)o1 returned PriA SSB inh -1.
CCOc1ccc(N2CC(NC(=O)Nc3ccccc3SC)CC2=O)cc1 (stereo not given) was read as PriA SSB inh -6.
C=CCN1C(=O)C(C)(C)COc2ccc(NS(=O)(=O)c3ccc(NC(=O)C(C)C)cc3)cc21 was read as PriA SSB inh 8.
Screening COc1ccc(NC(=O)C(c2cc3c(cc2[N+](=O)[O-])OCO3)N(C)c2ccccc2)cc1 (stereo not given) returned PriA SSB inh 39*, VHR inh abs 1, CCHFV vOTU inh 4 and 3CLpro inhibitor 8.
Screening O=C(CSc1n[nH]c(=O)n1C1CC1)Nc1ccc(Cl)cc1Cl returned PriA SSB inh -10, CCHFV vOTU inh 3 and Mtb hypoxia rep -3.
Cc1ccccc1-c1nnc(NC(=O)c2ccc(Cc3ccccc3)cc2)s1 was read as PriA SSB inh -7.
`CSc1cccc(CN2CCC(CCC(=O)NC3CC3)CC2)c1` gave PriA SSB inh -12, VHR inh abs 51*, CCHFV vOTU inh -8, 3CLpro inhibitor -4 and Mtb hypoxia rep -3.
Screening CCCN1CCCc2cc(CCNS(=O)(=O)c3ccc(CC)s3)ccc21 returned PriA SSB inh 60*.
